Laboratory results published in a collection of fitness landscapes (doi:10.1016/j.celrep.2020.107928).
Whole data set: some 81,000 sequences, median “one-hybrid fitness for binding NBS DNA” near -0.1, cut for the highest 2% near 0.36. This is one part of a sample in which the highest values are shown more often than they occur.

B1: Caulobacter ParB omega fusion; a variant is named by its letters at X, in order, B8GW30 (parent)
chain: MESVVVGEPGMSEGRRGLGRGLSALLGEVDAAPAQAPGEQLGGSREAPIEILQRNPDQPRRTFREEDLEDLSNSIREKGVLQPILVRPSPDTAGEYQIVAGERAWRAAQRAGLKTVPIMVRELDDLAVLEIGIIENVQRADLNVLEEALSYKVLMEKFERTQENIAQTIGKSXSHVANXMRLLXLPDEVQSYLVSGELTAXHARAIAAAADPVALAKQIIEGGLSVRETEALARKAPNLSAGKSKGGRPPRVKDTDTQALESDLSSVLGLDVSIDHRGSTGTLTITYATLEQLDDLCNRLTRGI

Variants of: B1
Assay: one-hybrid fitness for binding NBS DNA (the Noc-binding site; scaled: cognate 1, non-cognate 0); higher = stronger binding
Conditions: with NBS DNA site
Outline: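 Values were rescaled so that cognate is 1 and non-cognate is 0. Each is a fitness, the log change in a variant's read ratio to wild type from Illumina reads of plasmids before and after selection, with three replicate libraries pooled and variants under 10 reads dropped. Selection of the Caulobacter ParB libraries, four specificity codons randomised, used E. coli USO with a HIS3 reporter, site 19 bp from the promoter, on M9-minus-histidine with 0.1 mM IPTG and 5 mM 3-AT for 48 hours at 37°C.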

| Variant | one-hybrid fitness for binding NBS DNA |
| --- | --- |
| FQVR | ≤ 0.2 |
| TYLE | ≤ 0.2 |
| YVWI | ≤ 0.2 |
| RCYA | 0.24 |
| RCTA | 0.238 |
| RRTA | 0.619 |
| RPGA | ≤ 0.2 |
| RSTA | ≤ 0.2 |
| RCSA | 0.232 |
| RRYA | 0.684 |
| RRSA | 0.605 |
| RSYA | ≤ 0.2 |
| RSSA | ≤ 0.2 |
| RCGA | 0.259 |
| RRGA | 0.664 |
| AHHE | ≤ 0.2 |
| WMIS | ≤ 0.2 |
| DNAG | ≤ 0.2 |
| VKPI | ≤ 0.2 |
| VNAV | ≤ 0.2 |
| CCMW | ≤ 0.2 |
| QMGI | ≤ 0.2 |
| TSPL | ≤ 0.2 |
| RQFK | ≤ 0.2 |

| Variant | one-hybrid fitness for binding NBS DNA |
| --- | --- |
| VLYA | ≤ 0.2 |
| QHGK | ≤ 0.2 |
| IVPF | ≤ 0.2 |
| PKES | ≤ 0.2 |
| VFPS | ≤ 0.2 |
| FLQS | ≤ 0.2 |
| QVPL | ≤ 0.2 |
| LTRI | ≤ 0.2 |
| GFGY | ≤ 0.2 |
| SVNC | ≤ 0.2 |
| RLRA | 0.295 |
| RCWA | ≤ 0.2 |
| RSHA | ≤ 0.2 |
| RRWA | 0.546 |
| RARA | 0.309 |
| RRHA | 0.66 |
| RCHA | 0.307 |
| RCCA | 0.268 |
| RPWA | ≤ 0.2 |
| RRRA | 0.671 |
| RPCA | ≤ 0.2 |
| RRCA | 0.584 |
| PPGV | ≤ 0.2 |
| IQLC | ≤ 0.2 |

| Variant | one-hybrid fitness for binding NBS DNA |
| --- | --- |
| EVWT | ≤ 0.2 |
| YTCT | ≤ 0.2 |
| YRGS | ≤ 0.2 |
| DVKL | ≤ 0.2 |
| HVRW | ≤ 0.2 |
| NNGC | ≤ 0.2 |
| KTNT | 0.226 |
| RSQA | ≤ 0.2 |
| RCIA | ≤ 0.2 |
| RRIA | 0.552 |
| RRPA | 0.282 |
| RCMA | ≤ 0.2 |
| RSLA | ≤ 0.2 |
| RCLA | ≤ 0.2 |
| RCQA | 0.238 |
| RRLA | 0.584 |
| RRQA | 0.695 |
| RPMA | ≤ 0.2 |
| RRMA | 0.591 |
| APCY | ≤ 0.2 |
| TLCF | ≤ 0.2 |
| NTLF | ≤ 0.2 |
| CLPC | ≤ 0.2 |
| DMHR | ≤ 0.2 |

| Variant | one-hybrid fitness for binding NBS DNA |
| --- | --- |
| GSQM | ≤ 0.2 |
| RREA | 0.44 |
| RCEA | ≤ 0.2 |
| RSEA | ≤ 0.2 |
| STQW | ≤ 0.2 |
| SNSF | ≤ 0.2 |
| WTSV | ≤ 0.2 |
| QTVQ | 0.534 |
| QTWQ | ≤ 0.2 |
| QTKQ | 0.568 |
| QTIQ | ≤ 0.2 |
| YDNH | ≤ 0.2 |
| MVEY | ≤ 0.2 |
| KRAS | 0.409 |
| KRHD | ≤ 0.2 |
| KRES | 0.264 |
| KRRP | ≤ 0.2 |
| KRDH | ≤ 0.2 |
| KRYS | 0.447 |
| KRHS | 0.464 |
| KRAD | ≤ 0.2 |
| KRFS | 0.358 |
| KRHN | ≤ 0.2 |
| KRRH | 0.422 |

| Variant | one-hybrid fitness for binding NBS DNA |
| --- | --- |
| KRIS | 0.308 |
| GYTL | ≤ 0.2 |
| SSDL | ≤ 0.2 |
| SLMH | ≤ 0.2 |
| HKYA | ≤ 0.2 |
| YCMR | ≤ 0.2 |
| HEIR | ≤ 0.2 |
| KRNH | 0.265 |
| KRDS | 0.28 |
| KRQS | 0.443 |
| KCRS | 0.216 |
| KRQH | 0.221 |
| KRSN | ≤ 0.2 |
| KRSS | 0.421 |
| KRNS | 0.453 |
| KRSH | 0.205 |
| KRRS | 0.549 |
| KRQN | ≤ 0.2 |
| KRRN | 0.217 |
| VPML | ≤ 0.2 |
| PIAK | ≤ 0.2 |
| QDVN | ≤ 0.2 |
| APGE | ≤ 0.2 |
| GIHG | ≤ 0.2 |

| Variant | one-hybrid fitness for binding NBS DNA |
| --- | --- |
| KCYL | ≤ 0.2 |
| KRCH | ≤ 0.2 |
| KRWS | 0.436 |
| KRCS | 0.387 |
| KRWH | ≤ 0.2 |
| KRCN | ≤ 0.2 |
| KRWN | ≤ 0.2 |
| WTHQ | ≤ 0.2 |
| AAML | ≤ 0.2 |
| VNPF | ≤ 0.2 |
| GHPM | ≤ 0.2 |
| CVHG | ≤ 0.2 |
| RNYT | ≤ 0.2 |
| RNRP | ≤ 0.2 |
| RNDT | ≤ 0.2 |
| RNYS | ≤ 0.2 |
| RNVT | ≤ 0.2 |
| RNRS | 0.491 |
| RNKT | 0.46 |
| RNRT | 0.391 |
| RNKD | ≤ 0.2 |
| YKHS | ≤ 0.2 |
| KGVE | ≤ 0.2 |
| RSGS | 0.419 |

| Variant | one-hybrid fitness for binding NBS DNA |
| --- | --- |
| RLGD | ≤ 0.2 |
| RMGP | ≤ 0.2 |
| RSGN | ≤ 0.2 |
| RLGP | ≤ 0.2 |
| RMGD | ≤ 0.2 |
| RMGS | 0.461 |
| RIGN | ≤ 0.2 |
| RSGD | ≤ 0.2 |
| RLGS | 0.419 |
| RIGP | ≤ 0.2 |
| RIGS | 0.369 |
| CRQG | ≤ 0.2 |
| LDLL | ≤ 0.2 |
| AGNM | ≤ 0.2 |
| AITP | ≤ 0.2 |
| AYSK | ≤ 0.2 |
| DEHT | ≤ 0.2 |
| IPES | ≤ 0.2 |
| ERQV | ≤ 0.2 |
| QYAC | ≤ 0.2 |
| KLFS | ≤ 0.2 |
| RHER | 0.235 |
| EADR | ≤ 0.2 |
| KFKV | ≤ 0.2 |

| Variant | one-hybrid fitness for binding NBS DNA |
| --- | --- |
| RAGN | ≤ 0.2 |
| RTGN | ≤ 0.2 |
| RTGD | ≤ 0.2 |
| RKGD | ≤ 0.2 |
| RHGN | ≤ 0.2 |
| RKGN | ≤ 0.2 |
| RAGD | ≤ 0.2 |
| RHGS | 0.368 |
| RHGD | ≤ 0.2 |
| RTGS | 0.491 |
| RKGS | 0.576 |
| RAGS | 0.466 |
| LATQ | ≤ 0.2 |
| NNCL | ≤ 0.2 |
| PCCV | ≤ 0.2 |
| VENS | ≤ 0.2 |
| FMGS | ≤ 0.2 |
| DHPH | ≤ 0.2 |
| KDLT | ≤ 0.2 |
| ENHG | ≤ 0.2 |
| NCII | ≤ 0.2 |
| SQRK | ≤ 0.2 |
| MVPG | ≤ 0.2 |
| RPGS | ≤ 0.2 |

| Variant | one-hybrid fitness for binding NBS DNA |
| --- | --- |
| RFGS | ≤ 0.2 |
| RCGS | 0.482 |
| GNMC | ≤ 0.2 |
| FFRR | ≤ 0.2 |
| NETT | ≤ 0.2 |
| VCKR | 0.228 |
| VCRR | 0.246 |
| VRYR | 0.239 |
| VRVR | ≤ 0.2 |
| VRNR | 0.368 |
| VRDR | ≤ 0.2 |
| VCNR | ≤ 0.2 |
| VRRR | 0.624 |
| VRKR | 0.62 |
| TYNY | ≤ 0.2 |
| VWLM | ≤ 0.2 |
| RPGK | ≤ 0.2 |
| RFHR | 0.305 |
| RPHR | ≤ 0.2 |
| RCHR | 0.586 |
| RSHN | ≤ 0.2 |
| RSHD | ≤ 0.2 |
| RSHR | 0.476 |
| LSID | ≤ 0.2 |

| Variant | one-hybrid fitness for binding NBS DNA |
| --- | --- |
| YTWT | ≤ 0.2 |
| SVNS | ≤ 0.2 |
| PHLC | ≤ 0.2 |
| NPYT | ≤ 0.2 |
| QTQR | 0.757 |
| QSQN | ≤ 0.2 |
| QIQN | ≤ 0.2 |
| QSQR | 0.535 |
| QIQD | ≤ 0.2 |
| QTQD | ≤ 0.2 |
| QTQH | 0.346 |
| QAQP | ≤ 0.2 |
| QSQH | 0.246 |
| QIQR | 0.39 |
| QAQN | ≤ 0.2 |
| QAQR | 0.506 |
| SVRD | ≤ 0.2 |
| NSML | ≤ 0.2 |
| LLKM | ≤ 0.2 |
| MPSK | ≤ 0.2 |
| KHMV | ≤ 0.2 |
| QKQR | 0.67 |
| QPQR | ≤ 0.2 |
| QDQR | ≤ 0.2 |

| Variant | one-hybrid fitness for binding NBS DNA |
| --- | --- |
| QKQG | ≤ 0.2 |
| QGQR | ≤ 0.2 |
| QCQR | 0.612 |
| QKQN | ≤ 0.2 |
| QHQD | ≤ 0.2 |
| QHQR | 0.523 |
| YKRT | ≤ 0.2 |
| SATK | ≤ 0.2 |
| TSAP | ≤ 0.2 |
| DITY | ≤ 0.2 |
| QYQP | ≤ 0.2 |
| QYQT | 0.446 |
| QYQS | 0.373 |
| QYQG | ≤ 0.2 |
| QYQM | ≤ 0.2 |
| QYQY | ≤ 0.2 |
| QHTQ | ≤ 0.2 |
| IKPC | ≤ 0.2 |
| QEEP | ≤ 0.2 |
| QTAE | ≤ 0.2 |
| AHII | ≤ 0.2 |
| QTLG | ≤ 0.2 |
| QKVC | ≤ 0.2 |
| QKIC | ≤ 0.2 |

| Variant | one-hybrid fitness for binding NBS DNA |
| --- | --- |
| QRIC | 0.303 |
| QLKC | 0.304 |
| QRVC | 0.314 |
| QMNC | ≤ 0.2 |
| QMVC | ≤ 0.2 |
| QMKC | 0.383 |
| QRKC | 0.507 |
| QKKC | 0.385 |
| QSVC | ≤ 0.2 |
| QSKC | 0.367 |
| HLMG | ≤ 0.2 |
| TSYM | ≤ 0.2 |
| HDED | ≤ 0.2 |
| PFKY | ≤ 0.2 |
| LLIF | ≤ 0.2 |
| QCLE | ≤ 0.2 |
| HMAT | ≤ 0.2 |
| CQKM | ≤ 0.2 |
| RIAG | ≤ 0.2 |
| QTPC | ≤ 0.2 |
| QTVC | ≤ 0.2 |
| QTKC | 0.53 |
| QAKC | 0.349 |
| QHKC | 0.367 |

| Variant | one-hybrid fitness for binding NBS DNA |
| --- | --- |
| QCKC | 0.452 |
| QHYC | ≤ 0.2 |
| QPKC | ≤ 0.2 |
| QHVC | ≤ 0.2 |
| KAAT | ≤ 0.2 |
| GLAF | ≤ 0.2 |
| PDTG | ≤ 0.2 |
| GSLV | ≤ 0.2 |
| QKCT | 0.475 |
| QKHT | 0.549 |
| QKHC | ≤ 0.2 |
| QKWG | ≤ 0.2 |
| QKCY | ≤ 0.2 |
| QAWT | 0.297 |
| QKWT | 0.454 |
| QKPT | 0.306 |
| QKIT | 0.363 |
| QKYT | 0.511 |
| QKCC | ≤ 0.2 |
| QKHM | ≤ 0.2 |
